Growth data for eight compounds are collected here from PubChem BioAssay (NCI).

Some test systems named below: NCI-H23 lung; NCI-H226 lung; NCI-H322M lung; HOP-62 NSCLC; NCI-H460 lung; NCI-H522 lung; A549/ATCC NSCLC; 786-0 renal; COLO 205 colon; DU-145 prostate; K-562 leukemia; MDA-MB-231 breast; RXF 393 renal; SF-268 CNS; SF-295 CNS; SF-539 CNS; UACC-257 melanoma; M14 melanoma; HCT-15 colon.
What all share (test): NCI-60 one-dose screen, 48 h (100 = growth as untreated, 0 = no growth, -100 = all killed)
What all share (conditions): 10 µM

About 83,000 compounds went through this panel and 20% of them were active in at least one assay; those are over-represented in the sample as a whole.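 Compound tested at a single concentration for 48 hours in 96-well plates; a percent growth value below 10 was scored as active.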 Unmarked numbers belong to inactive results. The source made the active and inactive calls.

For `CC(C)(C)NC/C(=C\c1ccccc1)C(=O)c1ccccc1`, the growth with NCI-H23 lung is 12.4%; in the assay with NCI-H226 lung it was 49.1%; in the assay on NCI-H322M lung, 63.3%; with HOP-62 NSCLC, 26.5%; in the assay with NCI-H460 lung it was 8.72% (active); in the assay on NCI-H522 lung it was -92.5% (active). The growth in the assay with A549/ATCC NSCLC is 30.1%; in the assay with 786-0 renal, -41.6% (active); with COLO 205 colon, -74.1% (active); in the assay on DU-145 prostate, 21.8%; in the assay with K-562 leukemia, 6.24% (active); in the assay on MDA-MB-231 breast, -23% (active). Also, the growth with RXF 393 renal was -66.4% (active); with SF-268 CNS, 7.36% (active); in the assay on SF-295 CNS, 85.9%; with SF-539 CNS, -46.2% (active); in the assay with UACC-257 melanoma, -8.37% (active); in the assay with M14 melanoma it was -30.6% (active). In addition, the growth with HCT-15 colon was -52.1% (active).
Consider `Cc1ccc(-c2nc(/C=C3/C(=O)N(C)c4ccc(F)cc43)c3ccccn23)cc1`, for which the growth was 86.5% in the assay with NCI-H23 lung; 106% in the assay with NCI-H226 lung; 103% in the assay on NCI-H322M lung; 77.9% with HOP-62 NSCLC; 96.7% with NCI-H460 lung; 60.5% in the assay with NCI-H522 lung. For the same compound, the growth in the assay on A549/ATCC NSCLC is 94.1%; in the assay on 786-0 renal, 107%; in the assay on COLO 205 colon, 120%; with DU-145 prostate it was 99.3%; in the assay on K-562 leukemia it was 107%; with MDA-MB-231 breast, 76.5%. Besides, the growth is 97.9% in the assay on RXF 393 renal; 92.1% in the assay on SF-268 CNS; 71.3% with SF-295 CNS; 94.6% in the assay on SF-539 CNS; 106% in the assay with UACC-257 melanoma; 99.5% with M14 melanoma. Moreover, in the assay with HCT-15 colon, the growth is 93%.
On to `COc1ccc2c(c1)sc1nc(-c3ccccc3)c(-c3ccsc3)n12`, for which the growth in the assay with NCI-H23 lung was 36%; in the assay with NCI-H226 lung, 55.8%; in the assay with NCI-H322M lung, 53.4%; in the assay on HOP-62 NSCLC, 36.8%; in the assay with NCI-H460 lung, 7.9% (active); in the assay on NCI-H522 lung, -13.4% (active). Besides, the growth was 31.1% with A549/ATCC NSCLC; 57.5% with 786-0 renal; 3.28% (active) with COLO 205 colon; 3.69% (active) with DU-145 prostate; 13.8% with K-562 leukemia; 52.3% in the assay on MDA-MB-231 breast. In addition, the growth in the assay on RXF 393 renal was -13.3% (active); with SF-268 CNS it was 54.3%; in the assay with SF-295 CNS it was -20% (active); in the assay with SF-539 CNS it was 2.07% (active); in the assay on UACC-257 melanoma it was 39.7%; in the assay on M14 melanoma it was 15.6%. In the assay with HCT-15 colon, the growth is 30.5%.
`CC[C@H]1CCC/C=C/[C@@H]2C[C@H](O)C[C@H]2[C@H](O)/C=C/C(=O)O1`: the growth was -12.8% (active) in the assay on NCI-H23 lung; -1.27% (active) with NCI-H226 lung; -2.58% (active) in the assay with NCI-H322M lung; 25.2% with HOP-62 NSCLC; 6.08% (active) in the assay on NCI-H460 lung; -56.8% (active) in the assay on NCI-H522 lung. Also, the growth in the assay with A549/ATCC NSCLC is 5.74% (active); in the assay with 786-0 renal it was -49% (active); with COLO 205 colon it was -97.2% (active); in the assay on DU-145 prostate, 3.43% (active); in the assay on K-562 leukemia, 10.3%; in the assay on MDA-MB-231 breast, -88.4% (active). The growth was -29.2% (active) in the assay with RXF 393 renal; 8% (active) with SF-268 CNS; -1.83% (active) in the assay with SF-295 CNS; 30.9% in the assay on SF-539 CNS; -13.6% (active) in the assay on UACC-257 melanoma; 2.47% (active) with M14 melanoma. Besides, the growth with HCT-15 colon is 8.78% (active).
`CC(=O)c1cc(Br)ccc1O`: the growth with NCI-H23 lung is 105%; in the assay with NCI-H226 lung, 101%; with NCI-H322M lung it was 127%; with HOP-62 NSCLC it was 118%; in the assay with NCI-H460 lung, 105%; in the assay with NCI-H522 lung, 87.4%. The growth in the assay on A549/ATCC NSCLC was 107%; in the assay with 786-0 renal it was 104%; with COLO 205 colon it was 121%; in the assay with DU-145 prostate, 114%; with K-562 leukemia, 103%; in the assay on MDA-MB-231 breast it was 108%. Also, the growth is 109% in the assay on RXF 393 renal; 112% in the assay on SF-268 CNS; 95.3% in the assay with SF-295 CNS; 97.1% in the assay with SF-539 CNS; 113% in the assay on UACC-257 melanoma; 104% in the assay on M14 melanoma. In the assay with HCT-15 colon, the growth was 101%.
Regarding `N=C1c2nc3n(c2C(=O)c2nc4n(c21)CCCC4)CCCC3`, the growth was -70.4% (active) in the assay with NCI-H23 lung; 57.1% in the assay on NCI-H226 lung; 27.7% with NCI-H322M lung; 52.3% in the assay with HOP-62 NSCLC; 4.62% (active) in the assay on NCI-H460 lung; 10.5% in the assay on NCI-H522 lung. Moreover, the growth with A549/ATCC NSCLC is -30.6% (active); with 786-0 renal it was 89%; in the assay with COLO 205 colon it was -88.6% (active); in the assay on DU-145 prostate, -93.9% (active); in the assay on K-562 leukemia, 81.4%; in the assay on MDA-MB-231 breast, 82.6%. Moreover, the growth was 94.8% in the assay on RXF 393 renal; 71.3% in the assay with SF-268 CNS; -85.7% (active) with SF-295 CNS; -21.7% (active) in the assay with SF-539 CNS; -6.6% (active) with UACC-257 melanoma; -95.6% (active) with M14 melanoma. Further, the growth in the assay on HCT-15 colon is 6.18% (active).
In the case of `Cc1ccc2oc3nc(C)c(C(=O)NCc4ccccc4)cc3c(=O)c2c1`, the growth with NCI-H23 lung was 83.8%; in the assay with NCI-H226 lung, 104%; in the assay on NCI-H322M lung, 76.8%; with HOP-62 NSCLC it was 100%; in the assay with NCI-H460 lung, 41.4%; in the assay with NCI-H522 lung, 76.7%. In addition, the growth in the assay with A549/ATCC NSCLC was 73.5%; with 786-0 renal it was 55.6%; with COLO 205 colon it was 23.8%; with DU-145 prostate, 86.9%; in the assay on K-562 leukemia it was 18.4%; in the assay with MDA-MB-231 breast, 88.8%. The growth in the assay on RXF 393 renal was 120%; with SF-268 CNS, 95.3%; with SF-295 CNS it was 41.9%; with SF-539 CNS it was 99.3%; in the assay with UACC-257 melanoma, 69.2%; in the assay on M14 melanoma, 29%. In the assay with HCT-15 colon, the growth is 78.8%.
Regarding `O=[N+]([O-])c1cccc(N=Cc2ccc3c(c2)OCO3)c1`, the growth with NCI-H23 lung was 104%; in the assay with NCI-H226 lung it was 104%; with NCI-H322M lung, 112%; with HOP-62 NSCLC, 109%; with NCI-H460 lung it was 120%; in the assay with NCI-H522 lung, 89.8%. The growth was 101% in the assay on A549/ATCC NSCLC; 106% with 786-0 renal; 120% in the assay on COLO 205 colon; 119% with DU-145 prostate; 100% in the assay on K-562 leukemia; 130% in the assay with MDA-MB-231 breast. In addition, the growth is 118% in the assay on RXF 393 renal; 114% in the assay with SF-268 CNS; 102% in the assay with SF-295 CNS; 115% in the assay with SF-539 CNS; 102% with UACC-257 melanoma; 97.7% in the assay on M14 melanoma. Besides, the growth in the assay with HCT-15 colon is 122%.
